From PubChem BioAssay (NCI)
Compounds without any hit were thinned out: in the full panel of roughly 83,000, 20% have a hit.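 48-hour exposure, single concentration, 96-well plates; percent growth endpoint where 0 means no net growth. Active: below 10.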 A number with no mark means an inactive call. The source made the active and inactive calls.

Columns and labels:
Experiment in all cases: NCI-60 one-dose screen, 48 h (100 = growth as untreated, 0 = no growth, -100 = all killed)
Details in all cases: 10 µM unless noted
NCI-H23 lung = test system: NCI-H23 lung
NCI-H226 lung = test system: NCI-H226 lung
NCI-H322M lung = test system: NCI-H322M lung
HOP-62 NSCLC = test system: HOP-62 NSCLC
NCI-H460 lung = test system: NCI-H460 lung
HOP-92 NSCLC = test system: HOP-92 NSCLC
NCI-H522 lung = test system: NCI-H522 lung
A549/ATCC NSCLC = test system: A549/ATCC NSCLC
786-0 renal = test system: 786-0 renal
COLO 205 colon = test system: COLO 205 colon
DU-145 prostate = test system: DU-145 prostate
K-562 leukemia = test system: K-562 leukemia
MALME-3M melanoma = test system: MALME-3M melanoma
MDA-MB-231 breast = test system: MDA-MB-231 breast
RXF 393 renal = test system: RXF 393 renal
SF-268 CNS = test system: SF-268 CNS
SF-295 CNS = test system: SF-295 CNS
SF-539 CNS = test system: SF-539 CNS
UACC-257 melanoma = test system: UACC-257 melanoma
M14 melanoma = test system: M14 melanoma

SMILES | growth (NCI-H23 lung) | growth (NCI-H226 lung) | growth (NCI-H322M lung) | growth (HOP-62 NSCLC) | growth (NCI-H460 lung) | growth (HOP-92 NSCLC) | growth (NCI-H522 lung) | growth (A549/ATCC NSCLC) | growth (786-0 renal) | growth (COLO 205 colon) | growth (DU-145 prostate) | growth (K-562 leukemia) | growth (MALME-3M melanoma) | growth (MDA-MB-231 breast) | growth (RXF 393 renal) | growth (SF-268 CNS) | growth (SF-295 CNS) | growth (SF-539 CNS) | growth (UACC-257 melanoma) | growth (M14 melanoma)
CC1(C)CC[C@]23CC[C@]4(C)[C@H](CC[C@@H]5[C@@]6(C)C/C(=C/O)C(=O)C(C)(C)[C@@H]6CC[C@]54C)[C@H]2[C@H]1OC3 | 99.1% | 105% | 105% | 102% | 107% | 105% | 90.6% | 106% | 106% | 111% | 115% | 105% | 104% | 97.6% | 121% | 108% | 103% | 101% | 101% | 103%
O=c1ccc2ccc(OCCN3CCCCC3)cc2o1 | 98.4% | 103% | 97% | 84.5% | 108% | -17.3% (active) | 86.6% | 98% | 99.5% | 98.5% | 118% | -17.2% (active) | 107% | 95.7% | 114% | 110% | 98.8% | 106% | 89.3% | 96.1%
C#CCOc1ccc2nc(CCl)c(Cl)c(Nc3cccc(C(F)(F)F)c3)c2c1 | 87.8% | 84.7% | 98.1% | 93% | 105% | 94.6% | 36.4% | 94.7% | 76% | 80% | 72% | 38.8% | 59.5% | 55% | 84.1% | 85.3% | 88% | 104% | 93.7% | 81.4%
O=c1oc2ccccc2cc1-c1nn(-c2ccccc2)cc1-c1nn[nH]n1 | 101% | 92.8% | 100% | 90.8% | 105% | 92.2% | 94.6% | 97.7% | 104% | 108% | 113% | 103% | 90% | 94.7% | 99.4% | 103% | 99.7% | 97.4% | 100% | 98.2%
O=C(O)CCCCCCCCCCN1C(=O)/C(=C2/C(=O)N(CC(=O)O)c3ccc(Br)cc32)SC1=S | 92.8% | 98.1% | 97% | 102% | 105% | 80.7% | 90.1% | 92% | 54.7% | 110% | 106% | 69.6% | 96.9% | 92.3% | 113% | 96.9% | 103% | 104% | 97.9% | 96.3%
COCCn1cc(-c2nc(-c3c[nH]c4ncccc34)cs2)c2ccccc21 | 40.7% | 48.2% | 43.4% | 47.2% | 22.6% | 2.56% (active) | 46.7% | 52.2% | 77.9% | 24.8% | 85.5% | 28.5% | 97.8% | 22.5% | 51.6% | 63.9% | 68.8% | 68.4% | 87.3% | 68.6%
CCN(CC)CCn1c2ccc(OC)cc2c2sc3cc(O)ccc3c(=O)c21 | 23.9% | 112% | 34.2% | 34.4% | 8.17% (active) | 61.8% | 42.2% | 17.9% | 26.1% | 23% | 42.7% | 6.38% (active) | 34.1% | 54.1% | 27.5% | 38.5% | 17.9% | 25.3% | 78.4% | 31.2%
ClCCn1cnc2c(SCc3ccccc3)ncnc21 | 72.4% | 65.4% | 75.3% | 66.6% | 12.2% | 63.7% | 65.8% | 40% | 64.8% | 52.4% | 63.3% | 40.8% | 57.6% | 75.6% | 87.8% | 67.1% | 37.6% | 37.3% | 62.4% | 71.7%
C=CN(C(=O)N1CCN(c2cc3c(cc2F)c(=O)c(C(=O)O)cn3C2CC2)CC1)c1nc(-c2ccccc2)cs1 | 101% | 98.1% | 84.1% | 98.4% | 104% | 90.6% | 81.4% | 102% | 90.1% | 98.5% | 107% | 94.8% | 107% | 90.4% | 103% | 99.4% | 95.7% | 96.5% | 100% | 105%
COc1ccc(-c2nc3c(c(-c4ccc(Cl)cc4)nn3-c3ccccc3)c(-c3ccccc3)c2C#N)cc1 | 103% | 97.4% | 102% | 111% | 104% | 120% | 96.3% | 95.9% | 108% | 118% | 104% | 100% | 103% | 111% | 134% | 106% | 102% | 103% | 95.9% | 92.3%
CN1C(=O)N2CN3CCCN(C3)CN3C(=S)NC1C23 (stereo not given) | 103% | 99.6% | 105% | 104% | 105% | 98.7% | 95% | 87% | 102% | 117% | 103% | 97.1% | 112% | 104% | 109% | 99.8% | 105% | 103% | 87.6% | 107%
C[N+]1=C(/C=C/c2ccccc2Cl)C(C)(C)c2ccccc21 | 74.3% | 80% | 98.6% | 98.7% | 103% | 90.1% | 81.8% | 92.5% | 95.9% | 95.9% | 94.5% | 77.3% | 98.4% | 98% | 89.2% | 96.7% | 103% | 101% | 92% | 97.8%
NC(=O)c1ccccc1OCC(=O)Nc1ccc(Cl)c(Cl)c1 | 104% | 96.3% | 96.8% | 96.8% | 100% | 88.7% | 83.1% | 114% | 109% | 105% | 114% | 91% | 100% | 96.1% | 104% | 107% | 98.9% | 85.1% | 112% | 111%
Fc1cc2[nH]ncc2c2c3c(c(-c4cn[nH]c4C(F)(F)F)nc12)CCCC3 | -12.2% (active) | 6.19% (active) | -0.0231% (active) | -1.79% (active) | 2.41% (active) | -71% (active) | -24.2% (active) | 2.17% (active) | 1.39% (active) | -45.6% (active) | 5.47% (active) | -34.5% (active) | 10.5% | 7.95% (active) | -56.2% (active) | 0.494% (active) | 5.61% (active) | -66.9% (active) | 2.49% (active) | -2.16% (active)
CC(O)CNC(Cc1ccccc1)c1ccc2c(c1)OCO2 (stereo not given) | 98.5% | 90% | 93.6% | 60.9% | 103% | 67.2% | 71.9% | 84.6% | 83% | 71.4% | 107% | 90.5% | 91% | 99.5% | 110% | 95.9% | 88.8% | 87.4% | 103% | 80.4%
CCOC(=O)CC1CSC(N/N=C/c2ccc(F)c(Br)c2)=N1 (stereo not given) | 99.8% | 104% | 109% | 94.2% | 112% | 105% | 86.2% | 91.2% | 100% | 110% | 103% | 90.5% | 101% | 109% | 111% | 92.3% | 96.8% | 106% | 103% | 102%
